Test results published in the supplement of paper PMC4466236.
The full ranking holds about 33,000 sequences; the median of “E-score (dimensionless, -0.5 to 0.5)” is about -0.058, and the highest 2% start at about 0.35. Shown is part of a subset that was picked to be rich in the highest values.

Each sequence was assayed on MvaT (assay: PBM 8-mer E-score (mean of HK and ME arrays) (E-score (dimensionless, -0.5 to 0.5)); higher = stronger relative binding preference).
Procedure: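 Protein binding microarray: GST-tagged full-length MvaT (P. aeruginosa PAO1) bound to two universal double-stranded 60-mer arrays (ME and HK), each with a constant 25-mer primer and a variable 35-mer region covering all 8-mers. The 8-mer E-score (rank-based, range -0.5 to 0.5, >0.45 = specific binding) is the mean of the two arrays.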
GTGTAACA was tested, and the “PBM 8-mer E-score” value was 0.206.
With ACTTGCAG the “PBM 8-mer E-score” value was 0.0173.
With GTATAAAA the “PBM 8-mer E-score” value was 0.216.
ACTACGCG was tested, and the “PBM 8-mer E-score” value was -0.0273.
For ATAATACG, the “PBM 8-mer E-score” value was 0.354.
In the case of CATGAGAA, the “PBM 8-mer E-score” value is reported as -0.0314.
AGTGCCGG was tested, and the “PBM 8-mer E-score” value was -0.0286.
CTGGCAAC was tested, and the “PBM 8-mer E-score” value was 0.0118.
In the case of AGGCTAAG, the “PBM 8-mer E-score” value is reported as -0.0142.
With CTCTATCC the “PBM 8-mer E-score” value was -0.0794.
With ACCTATGG the “PBM 8-mer E-score” value was -0.149.
CAAACTAA was tested, and the “PBM 8-mer E-score” value was 0.376.
In the case of AATACAAC, the “PBM 8-mer E-score” value is reported as 0.316.
CTTCGAGC was tested, and the “PBM 8-mer E-score” value was -0.301.
With TCTAGAAA the “PBM 8-mer E-score” value was 0.0814.
AAATATTC was tested, and the “PBM 8-mer E-score” value was 0.363.
With AGTATAGG the “PBM 8-mer E-score” value was 0.0335.
In the case of ACTCTGGC, the “PBM 8-mer E-score” value is reported as -0.165.
With CAAGCGTG the “PBM 8-mer E-score” value was -0.266.
In the case of GCATTGGA, the “PBM 8-mer E-score” value is reported as -0.0184.
In the case of CAGGGTCG, the “PBM 8-mer E-score” value is reported as -0.317.
In the case of CTTATTCC, the “PBM 8-mer E-score” value is reported as 0.221.
In the case of CACAATAA, the “PBM 8-mer E-score” value is reported as 0.351.
In the case of CTGTTTAA, the “PBM 8-mer E-score” value is reported as 0.302.
For TATCGAAA, the “PBM 8-mer E-score” value was 0.144.
With AAAATTAA the “PBM 8-mer E-score” value was 0.387.
ATGGAGAC was tested, and the “PBM 8-mer E-score” value was -0.0433.
In the case of GACTTATC, the “PBM 8-mer E-score” value is reported as 0.0104.
For AACTATTC, the “PBM 8-mer E-score” value was 0.255.
For AATATTTA, the “PBM 8-mer E-score” value was 0.45.
For CATCCAAA, the “PBM 8-mer E-score” value was 0.0181.
For AAGTTAGT, the “PBM 8-mer E-score” value was 0.322.
GATATATC was tested, and the “PBM 8-mer E-score” value was 0.396.
With CTTTATCA the “PBM 8-mer E-score” value was 0.182.
In the case of GAGTAATA, the “PBM 8-mer E-score” value is reported as 0.287.
For GTATACAA, the “PBM 8-mer E-score” value was 0.319.
With ATTCCGGA the “PBM 8-mer E-score” value was 0.138.
For GATAGTAA, the “PBM 8-mer E-score” value was 0.284.
AACAAAAT was tested, and the “PBM 8-mer E-score” value was 0.35.
For GGTTATAC, the “PBM 8-mer E-score” value was 0.0501.
In the case of AGCGTCAT, the “PBM 8-mer E-score” value is reported as -0.205.
AGATAAAT was tested, and the “PBM 8-mer E-score” value was 0.241.
With AACCACTC the “PBM 8-mer E-score” value was 0.00691.
In the case of ATCTGGAC, the “PBM 8-mer E-score” value is reported as -0.0431.
For CTATCCAG, the “PBM 8-mer E-score” value was -0.0225.
With GATTAACC the “PBM 8-mer E-score” value was 0.0145.
With CGCTGGAA the “PBM 8-mer E-score” value was -0.092.
ATTTTAAA was tested, and the “PBM 8-mer E-score” value was 0.383.
For CCAGGCAC, the “PBM 8-mer E-score” value was -0.347.
With GACCACCC the “PBM 8-mer E-score” value was -0.296.
In the case of TACTTTAA, the “PBM 8-mer E-score” value is reported as 0.422.
With CGCAACCC the “PBM 8-mer E-score” value was -0.0943.
For GTAACTCA, the “PBM 8-mer E-score” value was 0.116.
With CTTAAAAA the “PBM 8-mer E-score” value was 0.163.
With ACCCCATA the “PBM 8-mer E-score” value was -0.17.
In the case of GCCCGCGC, the “PBM 8-mer E-score” value is reported as -0.262.
For GACATATC, the “PBM 8-mer E-score” value was 0.113.
With AACTAATG the “PBM 8-mer E-score” value was 0.312.
With CCCTTCGC the “PBM 8-mer E-score” value was -0.248.
In the case of ATGTTGGG, the “PBM 8-mer E-score” value is reported as 0.105.
AGTATGTG was tested, and the “PBM 8-mer E-score” value was 0.209.
With ACATATAC the “PBM 8-mer E-score” value was 0.287.
For ATTTTAAC, the “PBM 8-mer E-score” value was 0.307.
In the case of GCAAACAA, the “PBM 8-mer E-score” value is reported as 0.0823.
With AAGTGCGT the “PBM 8-mer E-score” value was -0.0188.
GAAATGTA was tested, and the “PBM 8-mer E-score” value was 0.259.
ACTAATGA was tested, and the “PBM 8-mer E-score” value was 0.138.
With GCATCCCC the “PBM 8-mer E-score” value was -0.212.
With ACATGTAA the “PBM 8-mer E-score” value was 0.361.
With CCATATAA the “PBM 8-mer E-score” value was 0.343.
With ATACAATG the “PBM 8-mer E-score” value was 0.204.
With GCGTCGCC the “PBM 8-mer E-score” value was -0.203.
With TAAGAACA the “PBM 8-mer E-score” value was 0.123.
In the case of TCTTTTAA, the “PBM 8-mer E-score” value is reported as 0.296.
CATATTTA was tested, and the “PBM 8-mer E-score” value was 0.371.
ATATTTAA was tested, and the “PBM 8-mer E-score” value was 0.462.
AGATAATC was tested, and the “PBM 8-mer E-score” value was 0.136.
With CGTATTAC the “PBM 8-mer E-score” value was 0.17.
With AGTATTAA the “PBM 8-mer E-score” value was 0.328.
For AATTAACT, the “PBM 8-mer E-score” value was 0.354.
CGTGCGCC was tested, and the “PBM 8-mer E-score” value was -0.27.
With AACATTAG the “PBM 8-mer E-score” value was 0.234.
CTACCCAC was tested, and the “PBM 8-mer E-score” value was -0.0554.
GTTATTTA was tested, and the “PBM 8-mer E-score” value was 0.395.
CCGCAAAG was tested, and the “PBM 8-mer E-score” value was -0.132.
With AGCTCGGA the “PBM 8-mer E-score” value was -0.141.
For GCGTATTA, the “PBM 8-mer E-score” value was 0.193.
In the case of AGCCTATA, the “PBM 8-mer E-score” value is reported as 0.179.
In the case of ATATACAA, the “PBM 8-mer E-score” value is reported as 0.406.
For ATAATAGG, the “PBM 8-mer E-score” value was 0.291.
In the case of AAAAGTTT, the “PBM 8-mer E-score” value is reported as 0.352.
With AATATTCA the “PBM 8-mer E-score” value was 0.312.
With ATTATTTG the “PBM 8-mer E-score” value was 0.351.
In the case of CACTATTC, the “PBM 8-mer E-score” value is reported as 0.0563.
